The results in this text go back to PubChem BioAssay (NCI).

Test systems include NCI-H23 lung; NCI-H226 lung; NCI-H322M lung; HOP-62 NSCLC; NCI-H460 lung; HOP-92 NSCLC; NCI-H522 lung; A549/ATCC NSCLC; 786-0 renal; COLO 205 colon; DU-145 prostate; K-562 leukemia; MALME-3M melanoma; MDA-MB-231 breast; RXF 393 renal; SF-268 CNS; SF-295 CNS; SF-539 CNS; UACC-257 melanoma; M14 melanoma.
Common to all, as to assay: NCI-60 one-dose screen, 48 h (100 = growth as untreated, 0 = no growth, -100 = all killed)
Conditions in all cases: 10 µM unless noted

About 83,000 compounds went through this panel and 20% of them were active in at least one assay; those are over-represented in the sample as a whole.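 Cell lines were cultured in 96-well plates, exposed to a single compound concentration, and assessed for percent growth 48 hours later.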 Unmarked numbers belong to inactive results. Activity calls are given as the source filed them. How the source made its calls: active means growth percent below 10; inactive means the rest.

On to `O=C1Nc2ccccc2/C1=N\c1nnc(-c2ccccc2)o1`, for which the growth in the assay on NCI-H23 lung is 91.8%; in the assay on NCI-H226 lung, 88.7%; with NCI-H322M lung, 86.8%; in the assay on HOP-62 NSCLC it was 82.6%; with NCI-H460 lung, 99.2%; in the assay with HOP-92 NSCLC it was 72.2%. The growth with NCI-H522 lung was 88.4%; with A549/ATCC NSCLC, 103%; in the assay on 786-0 renal, 108%; in the assay with COLO 205 colon, 107%; with DU-145 prostate it was 107%; in the assay on K-562 leukemia, 103%. Further, the growth is 89.7% with MALME-3M melanoma; 82.9% in the assay on MDA-MB-231 breast; 92% in the assay with RXF 393 renal; 98.1% in the assay with SF-268 CNS; 92.8% with SF-295 CNS; 97.8% in the assay on SF-539 CNS. Further, the growth is 100% in the assay with UACC-257 melanoma and 95.9% in the assay with M14 melanoma.
As to `Cn1ncc2c(C(=O)c3ccc(F)cc3)nc(C(C)(C)C)nc21`, the growth is 95.8% in the assay on NCI-H23 lung; 101% with NCI-H226 lung; 97.8% in the assay on NCI-H322M lung; 94.8% in the assay with HOP-62 NSCLC; 101% in the assay on NCI-H460 lung; 56.4% in the assay on HOP-92 NSCLC. Moreover, the growth in the assay with NCI-H522 lung is 91.8%; in the assay on A549/ATCC NSCLC, 91.9%; in the assay on 786-0 renal, 101%; with DU-145 prostate, 102%; with K-562 leukemia, 104%; with MALME-3M melanoma it was 89.7%. The growth in the assay with MDA-MB-231 breast is 102%; with RXF 393 renal, 94.1%; with SF-268 CNS, 97.3%; with SF-295 CNS it was 99.6%; in the assay with SF-539 CNS, 97.1%; in the assay on UACC-257 melanoma, 94.3%. The growth in the assay with M14 melanoma was 100%.
As for `Clc1ccc2[nH]cc(-c3cncn3CCc3ccc4c(c3)OCO4)c2c1`, the growth in the assay with NCI-H23 lung was 62.9%; in the assay with NCI-H226 lung, 56.8%; with NCI-H322M lung, 75.5%; in the assay on HOP-62 NSCLC it was 85.5%; in the assay with NCI-H460 lung, 81.6%; in the assay on HOP-92 NSCLC, 9.07% (active). In addition, the growth is 69.2% in the assay on NCI-H522 lung; 73.2% in the assay with A549/ATCC NSCLC; 73.7% in the assay with 786-0 renal; 80.5% with COLO 205 colon; 86.3% with DU-145 prostate; 48.8% in the assay with K-562 leukemia. Moreover, the growth in the assay on MALME-3M melanoma was 75.5%; in the assay on MDA-MB-231 breast, 65.8%; with RXF 393 renal it was 54.7%; in the assay on SF-268 CNS, 66.5%; with SF-295 CNS it was 58.4%; with SF-539 CNS it was 83.8%. For the same compound, the growth in the assay on UACC-257 melanoma is 57.5%; in the assay on M14 melanoma it was 78.8%.
Take `O=C1C(SCc2ccccc2)=C(Cl)CN1c1ccc(Cl)cc1`: the growth in the assay on NCI-H23 lung is 80.5%; in the assay on NCI-H226 lung, 99%; in the assay with NCI-H322M lung, 98.2%; in the assay on HOP-62 NSCLC, 109%; with NCI-H460 lung it was 106%; with HOP-92 NSCLC, 104%. Also, the growth with NCI-H522 lung was -59.6% (active); in the assay with A549/ATCC NSCLC, 101%; in the assay on 786-0 renal, 103%; in the assay with COLO 205 colon it was 119%; in the assay on DU-145 prostate it was 49.5%; with K-562 leukemia, 52.9%. For the same compound, the growth in the assay with MALME-3M melanoma is 103%; in the assay on MDA-MB-231 breast, 101%; with RXF 393 renal, 107%; with SF-268 CNS it was 108%; in the assay on SF-295 CNS, 102%; with SF-539 CNS it was 97.9%. In addition, the growth in the assay on UACC-257 melanoma was 97.2%; in the assay on M14 melanoma it was 78%.
Consider `CC/C(=C(/c1ccc(Cl)cc1)c1ccc(OCCN)cc1)c1ccccc1`, for which the growth in the assay with NCI-H23 lung is 96%; with NCI-H226 lung, 105%; in the assay with NCI-H322M lung, 108%; in the assay with HOP-62 NSCLC, 116%; in the assay on NCI-H460 lung it was 60.2%; with HOP-92 NSCLC, 103%. In addition, the growth in the assay with NCI-H522 lung is 98.1%; with A549/ATCC NSCLC, 86.2%; with 786-0 renal it was 87.9%; in the assay with COLO 205 colon, 18%; in the assay with DU-145 prostate, 82.7%; in the assay with K-562 leukemia it was 19.7%. In addition, the growth in the assay with MALME-3M melanoma was 94.8%; with MDA-MB-231 breast, 86.6%; in the assay on RXF 393 renal, 92.8%; with SF-268 CNS, 103%; in the assay on SF-295 CNS, 107%; in the assay with SF-539 CNS it was 98.6%. The values for the growth in the assay with UACC-257 melanoma and in the assay with M14 melanoma were 106% and 88.7%, respectively.
On to `CCCCCC[n+]1ccc(SCC(=O)n2ccc3ccccc32)c2ccccc21`, for which the growth in the assay with NCI-H23 lung was 63.8%; in the assay with NCI-H226 lung, 79.5%; with NCI-H322M lung, 94%; in the assay on HOP-62 NSCLC, 90.2%; in the assay with NCI-H460 lung, 99.5%; in the assay with HOP-92 NSCLC it was 81.2%. In addition, the growth with NCI-H522 lung was 73.5%; with A549/ATCC NSCLC, 101%; with 786-0 renal, 102%; in the assay with COLO 205 colon, 99.4%; with DU-145 prostate, 94.1%; in the assay with K-562 leukemia it was 51.7%. The growth in the assay on MALME-3M melanoma is 91.4%; in the assay with MDA-MB-231 breast it was 89.5%; in the assay with RXF 393 renal, 113%; in the assay with SF-268 CNS, 101%; in the assay on SF-295 CNS, 82.2%; in the assay with SF-539 CNS, 96.3%. The growth with UACC-257 melanoma is 100%; with M14 melanoma, 89%.
For the compound `O=C(Nc1cccc(C(F)(F)F)c1)N1CCN(c2cc(-c3cn(-c4ccccc4)nc3-c3cccc(O)c3)ccn2)CC1`, the growth is 37.7% with NCI-H23 lung; 30.3% in the assay with NCI-H226 lung; 73.9% in the assay on NCI-H322M lung; 91.3% with HOP-62 NSCLC; 63.4% in the assay on NCI-H460 lung; 35.7% with HOP-92 NSCLC. Also, the growth with NCI-H522 lung is 31%; in the assay on A549/ATCC NSCLC it was 44.8%; in the assay with 786-0 renal, 54.6%; in the assay on DU-145 prostate it was 61.2%; in the assay on K-562 leukemia, 30.6%; with MALME-3M melanoma it was 46.3%. In addition, the growth in the assay with MDA-MB-231 breast was 54%; in the assay with RXF 393 renal, 46.7%; in the assay with SF-268 CNS it was 59.4%; in the assay on SF-295 CNS, 22.8%; in the assay on SF-539 CNS, 54.7%; in the assay with UACC-257 melanoma, 67.6%. In addition, the growth with M14 melanoma is 41.2%.
